pKd: −log10 of the molar value.

The target in the assay is T1, Zelda (Drosophila melanogaster, UniProt Q9VWC6 1319-1447).
T1 sequence: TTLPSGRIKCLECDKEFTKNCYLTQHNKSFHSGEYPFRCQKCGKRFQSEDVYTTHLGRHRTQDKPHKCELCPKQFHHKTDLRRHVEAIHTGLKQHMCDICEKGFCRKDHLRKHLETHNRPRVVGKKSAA
Kind of assay: FP; 33 mM phosphate pH 7.0, 90 mM NaCl, 0.01% Tween 20, 0.1 mM DTT, 0.5% agarose; room temperature. The following applies: tags: N-GST (pGEX-6P-1, kept); dsDNA, one strand shown.
With AACTTCAGGTACC, the binding signal is 1.86 Kd / Kd of best base at the position.

Consider AATTTCATGTACC, for which the binding signal was 12.8 Kd / Kd of best base at the position.

For AATATCAGGTACC, the binding signal is 1.65 Kd / Kd of best base at the position.

AATTACAGGTACC: the binding signal was 1.77 Kd / Kd of best base at the position.

For the sequence ACTTTCAGGTACC, the binding signal is 1.87 Kd / Kd of best base at the position.

On to AATTTAAGGTACC, for which the binding signal was 17.1 Kd / Kd of best base at the position.

Take AGTTTCAGGTACC: the binding signal was 2.05 Kd / Kd of best base at the position.

Turning to AATTTCAGGTACA, the binding signal is 2.29 Kd / Kd of best base at the position.

Take AAGTTCAGGTACC: the binding signal is 1.72 Kd / Kd of best base at the position.

For the sequence AATTTCAGGAACC, the binding signal was 19.3 Kd / Kd of best base at the position.

Turning to CATTTCAGGTACC, the binding signal was 1.46 Kd / Kd of best base at the position.

As for AATTTCTGGTACC, the binding signal is 19.2 Kd / Kd of best base at the position.

Take AATTTCAGGTACG: the binding signal is 2.98 Kd / Kd of best base at the position.

As to AATGTCAGGTACC, the binding signal was 1.84 Kd / Kd of best base at the position.

As to AATTTGAGGTACC, the binding signal is 17.6 Kd / Kd of best base at the position.

Regarding AATTTCAGGTTCC, the binding signal is 14.1 Kd / Kd of best base at the position.

With AATTCCAGGTACC, the binding signal is 1.28 Kd / Kd of best base at the position.

As for AATTTCAGGTACT, the binding signal is 2.11 Kd / Kd of best base at the position.

AATTTCAGCTACC: the binding signal is 15.7 Kd / Kd of best base at the position.

For the sequence TATTTCAGGTACC, the binding signal is 1.83 Kd / Kd of best base at the position.

With AATTTCAGGTGCC, the binding signal is 9.55 Kd / Kd of best base at the position.

In the case of AATTGCAGGTACC, the binding signal was 1.37 Kd / Kd of best base at the position.

AATTTCAGTTACC: the binding signal was 9.11 Kd / Kd of best base at the position.

In general, pKd refers to −log10 of the Kd, conventionally taken in molar units. On to AATTTCAGGTACC, for which the negative-log Kd (pKd) is ~8.24.

Consider AATTTCAGGTCCC, for which the binding signal was 10.1 Kd / Kd of best base at the position.

Regarding AATTTCAGGGACC, the binding signal is 12.3 Kd / Kd of best base at the position.

Take AATTTCAAGTACC: the binding signal was 8.76 Kd / Kd of best base at the position.

For the sequence AATCTCAGGTACC, the binding signal was 1.8 Kd / Kd of best base at the position.

On to AATTTCCGGTACC, for which the binding signal is 36.1 Kd / Kd of best base at the position.

With AATTTCAGGCACC, the binding signal was 9.39 Kd / Kd of best base at the position.

AATTTCACGTACC: the binding signal is 11.7 Kd / Kd of best base at the position.

In the case of GATTTCAGGTACC, the binding signal is 2.27 Kd / Kd of best base at the position.

AAATTCAGGTACC: the binding signal was 1.56 Kd / Kd of best base at the position.

AATTTCAGGTATC: the binding signal is 2.16 Kd / Kd of best base at the position.

AATTTCAGGTAAC: the binding signal was 1.38 Kd / Kd of best base at the position.

Take AATTTTAGGTACC: the binding signal is 4.6 Kd / Kd of best base at the position.

On to AATTTCAGATACC, for which the binding signal is 12.3 Kd / Kd of best base at the position.

In the case of ATTTTCAGGTACC, the binding signal was 1.63 Kd / Kd of best base at the position.

As for AATTTCGGGTACC, the binding signal was 7.8 Kd / Kd of best base at the position.

AATTTCAGGTAGC: the binding signal was 1.01 Kd / Kd of best base at the position.
